In the library only some 5.3% were active in any assay of this set; here they are far more common.
CtBP-E1A blk = inhibitors of CtBP/E1A interaction; activity change, % (no concentration beside the values); actives 0.49% (n = 340,000); AlphaScreen GST-E1A/His-CtBP binding, 1536-well; stronger effect = lower value; AID 651724; in the data active means activity change below about -65%; inconclusive means mostly about -30% to -63%; further: on the % scale 0 is the no-effect control and ±100 the full control effect
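GST-E1A and His-tagged CtBP (125 nM each as 5X stock) were preincubated with pin-transferred compound for 2 h at 37 °C in the dark, then glutathione donor and nickel acceptor beads were added for 1 h before AlphaScreen reading.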
HP1b binding inh = blocks HP1-beta chromodomain binding to methylated histone tails; AlphaScreen HP1-beta / biotin-H3K9me3 peptide binding; actives 0.56% (n = 390,000); P83916; AID 540317; Potency, µM (titrated, usually from 114 µM), without a hit: at the highest dose activity change, negative = inhibition, hits mostly inhibitors; further: potency means the concentration at half of the fitted maximal effect; nearly all actives have a fitted effect of over 70% in size
Target sequence (P83916 whole entry, looked up): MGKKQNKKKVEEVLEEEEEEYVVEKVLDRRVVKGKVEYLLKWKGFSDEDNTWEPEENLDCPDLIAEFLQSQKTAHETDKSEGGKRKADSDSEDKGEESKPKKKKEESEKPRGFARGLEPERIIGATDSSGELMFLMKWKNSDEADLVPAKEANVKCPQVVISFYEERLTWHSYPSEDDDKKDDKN
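Compound inhibition of the preformed complex between 50 nM HP1-beta and 50 nM biotinylated H3K9me3 peptide was read by AlphaScreen. Buffer was PBS pH 7.4 with 0.01% Tween-20. Incubations ran 30 min at room temperature, with 10 ug/mL donor/acceptor beads.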
JMJD2A Tudor = inhibitors of human JMJD2A Tudor domain; AlphaScreen JMJD2A-Tudor / H3K4me3 peptide binding; Potency, µM (titrated, usually from 114 µM), without a hit: at the top dose activity change, negative = inhibition, usual class: inhibitors; actives 4.4% (n = 390,000); AID 504339; further: potency means the concentration at half of the fitted maximal effect; on the % scale 0 is the no-effect control and ±100 the full control effect; nearly all actives have a fitted effect of over 50% in size
BAZ2B inh = inhibitors of human BAZ2B bromodomain | Potency, µM (doses to about 114 µM), for the others: top-dose activity change, negative = inhibition, actives largely listed as inhibitors | Q9UIF8 | actives 4.4% (n = 360,000) | AlphaScreen BAZ2B-H3K14Ac peptide displacement; further: potency means the concentration at half of the fitted maximal effect; on the % scale 0 is the no-effect control and ±100 the full control effect; nearly all actives have a fitted effect of over 60% in size
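In this displacement format the biotinylated H3(5-23) peptide acetylated at Lys14 serves as ligand at 50 nM, with BAZ2B at 50 nM in PBS pH 7.4 containing 0.01% Tween-20. Donor and acceptor beads are 10 ug/mL final.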
Six1-Eya2 inh = inhibitors of human Six1/Eya2 interaction. activity change, % (no concentration beside the values). actives 0.56% (n = 360,000). AlphaScreen GST-Six1/His-Eya2 binding, biochemical; stronger effect = lower value. AID 651725; in the data active means activity change below about -65%; inconclusive means mostly about -30% to -63%; further: on the % scale 0 is the no-effect control and ±100 the full control effect
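Six1/Eya2 binding was read as AlphaScreen signal after compounds were pinned into GST-Six1 plus His-tagged Eya2 (5X stock 250/500 nM) in pH 8.0 Tris/NaCl/TCEP buffer, beads added, then incubated 1 h, 37 C, dark.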
TDP1 inh = blocks human tyrosyl-DNA phosphodiesterase 1; Q9NUW8; recombinant TDP1, AlphaScreen DNA substrate cleavage; Potency, µM (doses to about 130 µM), for the others: top-dose activity change, negative = inhibition, hits mostly inhibitors; actives 0.28% (n = 350,000); further: potency means the concentration at half of the fitted maximal effect; on the % scale 0 is the no-effect control and ±100 the full control effect; nearly all actives have a fitted effect of over 40% in size
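Tdp1 1 nM final; 15 min RT w/ cpd; substrate 15 nM, 5 min; beads 10 ug/ml, 10 min; AlphaScreen read. Neg ctrl: no enzyme.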
Starred values were filed as active, the others as inactive; ? = inconclusive; . = no result shown; [ ] = dose if it differs, or a comment. Unless noted, the call rests on the fitted dose curve; in most records, active means well fitted inhibition curve with a large enough effect; inconclusive means small, poorly fitted or top-dose-only effect; inactive means no such curve, though single readings can be large or run the other way.

SMILES	CtBP-E1A blk	HP1b binding inh	JMJD2A Tudor	BAZ2B inh	Six1-Eya2 inh	TDP1 inh
O=c1cc(COc2ccccc2Cl)nc2scc(-c3ccccc3)n12	.	33%	-11%	?	.	-6%
Cc1cc(C)c2sc(N(Cc3cccnc3)C(=O)CCOc3ccccc3)nc2c1	.	43%	-23%	-9%	.	3%
CSc1ccccc1NC(=O)CN(C)C(=O)Cc1c[nH]c2ccccc12	-5	18%	-19%	0%	1	2%
C=CCc1cc(C)ccc1OCCOCCC(C(=O)OCC)C(=O)OCC	46	88%	8%	172%	27	3%
Cc1cc(C)nc(Nc2ccc(N3CCCC3)cc2)n1	?	?	35µM*	28µM*	?	12%
Cc1cc(C)cc(NC(=O)CSc2oc(-c3cccs3)nc2S(=O)(=O)c2ccc(Br)cc2)c1	.	23%	0%	3%	.	-3%
O=C(CCN1C(=O)/C(=C/c2cccs2)SC1=S)Nc1ccc(C(=O)O)c(O)c1	.	27%	7%	56µM*	?	1%
COC(=O)c1ccc(NC(=O)c2cc3cc4ccc(OC)c(Cl)c4nc3s2)cc1	.	18%[57 µM]	-18%	-19%	.	3%
O=S(=O)(NNc1ncc(C(F)(F)F)cc1Cl)c1ccc(F)cc1F	.	30%	?	.	-1	0%
CCc1ccc(OCC2c3cc(OC)c(OC)cc3CCN2C(=O)COc2ccccc2)cc1 (stereo not drawn)	.	10%	-31%	?	.	8%
CCc1ccccc1NC(=O)c1cnc2sc(N3CCOCC3)nn2c1=O	.	38%	-17%	36%	.	0%
Cc1cccc(-n2c(=O)c3c(c4cc(C)ccc4n3C)n(Cc3ccccc3F)c2=O)c1	.	43%	-11%	-14%	.	3%
Oc1ccccc1C=NN=Cc1c(O)ccc2ccccc12	0	47%	-5%	.	30	.
C=C1CC2COC(=O)C2(Cc2ccc3ccccc3c2)C1 (stereo not drawn)	.	.	.	.	.	0%
O=C(NCC1CCN(c2ccc(S(=O)(=O)N3CCOCC3)cc2)CC1)c1cccc(Cl)c1	-1	11%	-17%	56µM*	0	0%
O=C(NCc1ccccc1)Nc1ncnc2c1C(c1ccccc1)c1c(ccc3ccccc13)O2 (stereo not drawn)	.	.	-27%	.	.	.
Cc1ccc(S(=O)(=O)N[C@H]2COC(=O)[C@H](C)COC(=O)C/C=C\[C@H]2C)cc1	.	.	.	.	.	5%[21 µM]
CCOC(=O)/C(C#N)=C/c1c(N2CCN(c3ccc(OC)cc3)CC2)nc2c(C)cccn2c1=O	-14	?	?	8.9µM*	-10	.
O=C(Nc1cccc(C(F)(F)F)c1)c1cccnc1N1CCN(c2ccccc2)CC1	-20	14%	79µM*	50µM*	-12	-7%
CCc1cccc(N(C(=O)c2csnn2)C(C(=O)NC(C)(C)C)c2ccncc2)c1 (stereo not drawn)	4	-5%	56µM*	?	5	-1%
COc1ccccc1N1CCN(C(=O)c2cc(-c3ccc(F)cc3)[nH]c2C)CC1	-2	?	56µM*	?	-7	.
CC(=O)COC(=O)C1CCN(S(=O)(=O)c2cc([N+](=O)[O-])ccc2Cl)CC1	3	17%	56µM*	50µM*	-4	?
Cn1c(=O)c2c(-c3ccccc3)n(Cc3ccccn3)cc2n(C)c1=O	-22	48%	-29%	50µM*	-19	5%
COc1ccccc1NS(=O)(=O)c1cc(NC(=O)CCNC(C)=O)ccc1N1CCCCC1	-1	-10%	?	-30%	5	3%
O=C(Cn1nc(Cc2ccncc2)c2ccccc2c1=O)Nc1cccc(C(F)(F)F)c1	.	68%	-18%	-16%	.	9%
SMILES	CtBP-E1A blk	HP1b binding inh	JMJD2A Tudor	BAZ2B inh	Six1-Eya2 inh	TDP1 inh
OCc1ccccc1SSc1ccccc1CO	-2	?	14µM*	.	-8	.
C/C(=C\C(=O)c1ccc(C)o1)Nc1ccc(C(=O)O)cc1C	1	-9%	28µM*	?	0	-7%
S=c1[nH]c2cnccc2n1Cc1ccccc1	0	11%	18µM*	-18%	0	.
CCCC[n+]1c2ccccc2cc2ccccc21	.	24%	40µM*	56µM*	4	.
O=C(NCc1ccccn1)c1ccc(Cl)c(S(=O)(=O)NCc2ccccc2)c1	.	42%	-5%	-3%	-15	0%
CC1CC(C)CN(c2nc(N(C)c3ccccc3)nc(N)c2[N+](=O)[O-])C1 (stereo not drawn)	.	-25%	40µM*	?	-5	.
CCNC(=S)NS(=O)(=O)c1ccc(Cl)cc1	-1	-11%	25µM*	-2%	0	-3%
CCCC(=O)Nc1nc(C)c(-c2csc(Nc3ccccc3OC)n2)s1	.	-11%	?	?	-16	6%
COc1ccc(-c2cc(-c3ccco3)[nH]c(=O)c2C#N)cc1OC	1	12%	?	56µM*	-7	-4%
CCCC(=O)NC(c1ccco1)c1cc(Cl)c2cccnc2c1O (stereo not drawn)	-90*	55%	-24%	50µM*	-83*	10%
COC(=O)C1=C(C)N(Cc2ccc(OC)cc2)C(=O)/C1=C\c1ccco1	-13	?	40µM*	13µM*	-14	6%
COc1ccc2ccccc2c1CN1CCN(C(=O)c2ccco2)CC1	0	1%	-33%	?	?	8%[0.0935 µM]
Cc1cc(N(CCO)CCO)ccc1C(c1ccc(N(CCO)CCO)cc1C)c1ccccc1Cl	-22	?	28µM*	45µM*	-30	8%
COc1ccccc1Nc1ncccc1[N+](=O)[O-]	?	?	45µM*	32µM*	?	9%
COC(=O)[C@H]1CC2(CC=C(C)C)C(=O)[C@@](CC=C(C)C)(C(=O)C(C(=O)c3ccccc3)=C2OC)C1(C)C (tested in a mixture with another compound)	.	.	.	.	.	10%
CC(C)c1ccc(S(=O)(=O)/N=C2/C=CC(=O)c3ccccc32)cc1	.	.	.	7.9µM*	.	10%
Cc1sc2ncnc(N(C)Cc3cccs3)c2c1C	13	143%	52%	43%	8	-1%
CC(=O)c1ccc(NC(=O)CSc2nc(-c3ccccc3C)nc3c2c(=O)n(C)c(=O)n3C)cc1	.	40%[57 µM]	2%	17%	.	3%
O=C(C1Cc2ccccc2CN1C(=O)c1ccccc1)N1CCN(c2ccccc2)CC1 (stereo not drawn)	1	-29%	?	71µM*	-8	35µM*
Cn1c(=O)c2c([nH]c(=S)n2CCCc2ccccc2)n(C)c1=O	-17	16µM*	5µM*	28µM*	0	.
